In PubChem BioAssay AID1259336 (Sattelle Laboratory, UCL Respiratory, Division of Medicine, …, 2017):
A number with no mark means an inactive call. Activity calls are given as the source filed them. Rule as the data show it: active = log2 fold change growth below about -1.8; inactive = the rest.

Assay: C. elegans growth inhibition, whole organism, log2 fold change (AID 1259336);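 also: growth scored by imaging after five days at 20 °C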
Conditions: anthelmintic screen, active compounds read low

Point of comparison: CCc1ccc(S(=O)(=O)Nc2cc(CN3CCN(CCC(C)C)CC3)ccc2C)cc1, log2 fold change growth 0.554. Against it:
- CN1CCN(c2nccc3[nH]c(-c4cccc(F)c4)cc23)CC1 — lower, -0.0356
- C[C@H]1COC2(CCN(c3nc(=O)c4cc(C(F)(F)F)cc([N+](=O)[O-])c4s3)CC2)O1 — lower, -0.284
- CC[C@H](NC(=O)c1ccccc1NC(=O)c1ccc(C)cc1)C(=O)OC — lower, 0.0874
- COc1ccc(CN2CCOc3ccc([C@@](C)(O)CN(C)C)cc3C2)cc1C — lower, 0.162
- COc1cccc(-c2cc3c(Nc4cccnc4)nccc3[nH]2)c1 — lower, 0.319
- Cc1cc(C)cc(COc2ccc3c(C)c(CCC(=O)O)c(=O)oc3c2C)c1 — lower, -0.0961
- C[C@H]1c2cccc(O)c2C(O)=C2C(=O)[C@]3(O)C(O)=C(C(N)=O)C(=O)[C@@H](N(C)C)[C@@H]3[C@@H](O)[C@@H]21 — higher, 0.805
- N[C@@H](CC(=O)c1ccc(Cl)cc1Cl)C(Cl)(Cl)Cl — lower, -0.444
- C[C@@H](C(=O)Nc1ccc2oc(-c3ccncc3)nc2c1)c1ccccc1 — lower, 0.0616
- Nc1ncc(-c2cn[nH]c2)cc1-c1nc2ncc(Cl)cc2[nH]1 — lower, -0.454
- COc1cc(Br)cc2cc(C(=O)Nc3cccc(C(F)(F)F)c3)c(=O)oc12 — within 0.2 log units, 0.421

For O=C(c1ccco1)N(CCCn1ccnc1)c1nc2c(Cl)cccc2s1, the log2 fold change growth was -2.18 (active).
With Clc1ccc(-n2cc(COc3ccnc4ccccc34)nn2)cc1 the log2 fold change growth was -5.7 (active).
